Assay results: the supplement of paper PMC10849652
About 8,800 targets were measured; listed, in parts, are those with a hit and a random draw of the rest. About 0.5% of all pairs of compound and target were hits.

Experiments:
Assay in all cases: log2 fold change, soluble protein after heating vs DMSO (PISA); higher = thermal stabilisation; K562 lysate, 10 uM; active = over 0.2 and 3.5 SD of the protein, either way, in both replicates (recomputed)
ibrutinib = compound: C=CC(=O)N1CCC[C@@H](n2nc(-c3ccc(Oc4ccccc4)cc3)c3c(N)ncnc32)C1 [ibrutinib]
In short: (§1)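 K562 pellets were dounce-homogenised in PBS pH 7.4 containing 1 mM MgCl2, and the crude extract, at 1 mg/mL protein, was exposed to 10 μM compound for 30 min. Aliquots were heated for 3 min across 48°C-58°C, pooled, brought to 0.5% NP-40 at 4°C and spun at 21,000xg for 90 min, with the supernatant taken as soluble protein. TMTpro 16plex LC-MS/MS with equalised channel sums quantified that protein. Values are log-two fold changes in thermal stability relative to solvent controls, taken from duplicates.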

[1] = compound: CC(=O)c1cnc2ccc(-c3cc(Cl)c(O)c(Cl)c3)nc2c1N[C@H]1CC[C@H](CN(C)C)CC1
In short: as §1

ralimetinib = compound: CC(C)(C)Cn1c(N)nc2ccc(-c3[nH]c(C(C)(C)C)nc3-c3ccc(F)cc3)nc21 [ralimetinib]
In short: as §1

[2] = compound: CC(C)(O)CC(=O)NCCn1ccc2ncnc(Nc3ccc(Oc4cccc(C(F)(F)F)c4)c(Cl)c3)c21
In short: as §1

[3] = compound: CC(C)C1=C2N=C(C=C(N2N=C1)NCC3=CC=CC=C3)NCCCCCCN
In short: as §1

[4] = compound: CC1=C(C(CC(=O)N1)C2=CC=C(C=C2)C(F)(F)F)C(=O)NC3=C(C=C4C(=C3)C=NN4)F
In short: as §1

[5] = compound: CC1=C(C2=C(C=C1)C(=O)C3=CC=CC=C3N2CCCN)C
In short: as §1

[6] = compound: CC1=C(C=C(C=C1)NC(=O)C2=CC(=CC=C2)C(C)(C)C#N)NC3=CC4=C(C=C3)N=CN(C4=O)C
In short: as §1

[7] = compound: CC1=C(C=C(C=C1)NC(=O)C2=CC(=CC=C2)N(C)C)NC(=O)C3=CC=C(C=C3)O
In short: as §1

[8] = compound: CC1=CC=C(C=C1)SC2=C3C=C(SC3=CN=C2)C(=O)N
In short: as §1

vemurafenib = compound: CCCS(=O)(=O)Nc1ccc(F)c(C(=O)c2c[nH]c3ncc(-c4ccc(Cl)cc4)cc23)c1F [vemurafenib]
In short: as §1

[9] = compound: CCCS(=O)(=O)Nc1ccc(F)c(C(=O)c2c[nH]c3ncc(Cl)cc23)c1F
In short: as §1

barasertib = compound: CCN(CCCOc1ccc2c(Nc3cc(CC(=O)Nc4cccc(F)c4)[nH]n3)ncnc2c1)CCOP(=O)(O)O [barasertib]
In short: as §1

[10] = compound: CC[C@@H]1C(=O)N(C)c2cnc(Nc3ccc(C(=O)NC4CCN(C)CC4)cc3OC)nc2N1C1CCCC1
In short: as §1

volasertib = compound: CC[C@@H]1C(=O)N(C)c2cnc(Nc3ccc(C(=O)N[C@H]4CC[C@H](N5CCN(CC6CC6)CC5)CC4)cc3OC)nc2N1C(C)C [volasertib]
In short: as §1

[11] = compound: CCn1c(C(=O)N(C2CC2)C2CC2)cc2c3c(ncn3C)c(Nc3cc(C)n(C)n3)nc21
In short: as §1

[12] = compound: CCn1cc(-c2ccnc3[nH]c(-c4cccc(CN(C)C)c4)cc23)c(-c2ccc(NC(=O)N(C)C)cc2)n1
In short: as §1

[13] = compound: CN1CCC(CNc2ccc3ncc(-c4cccc(OC(F)(F)F)c4)n3n2)CC1
In short: as §1

saracatinib = compound: CN1CCN(CCOc2cc(OC3CCOCC3)c3c(Nc4c(Cl)ccc5c4OCO5)ncnc3c2)CC1 [saracatinib]
In short: as §1

sotrastaurin = compound: CN1CCN(c2nc(C3=C(c4c[nH]c5ccccc45)C(=O)NC3=O)c3ccccc3n2)CC1 [sotrastaurin]
In short: as §1

Measured: log2 fold change

MAST4 (UniProt O15021)
active: [1] 0.423
inactive: ibrutinib 0.019 | ralimetinib 0.04 | [2] 0.061 | [3] -0.032 | [4] -0.075 | [5] 0.032 | [6] -0.173 | [7] -0.023 | [8] 0.049 | vemurafenib -0.085 | [9] -0.049 | barasertib 0.051 | [10] -0.126 | volasertib -0.017 | [11] 0.121 | [12] -0.204 | [13] 0.059 | saracatinib -0.001 | sotrastaurin -0.015

LUZP1 (UniProt Q86V48)
inactive: ibrutinib 0.002 | [1] -0.002 | ralimetinib 0.003 | [2] -0.012 | [3] 0.016 | [4] -0.006 | [5] 0.012 | [6] 0.011 | [7] -0.002 | [8] 0.017 | vemurafenib 0.037 | [9] 0.003 | barasertib 0.013 | [10] 0.086 | volasertib -0.015 | [11] 0.012 | [12] 0.108 | [13] 0.014 | saracatinib -0.024 | sotrastaurin -0.01

MON2 isoform 5 (UniProt Q7Z3U7)
inactive: ibrutinib -0.027 | [1] 0.001 | ralimetinib 0.017 | [2] -0.042 | [3] -0.02 | [4] 0.012 | [5] 0.002 | [6] 0.01 | [7] 0.025 | [8] 0 | vemurafenib -0.015 | [9] 0.025 | barasertib 0.008 | [10] -0.029 | volasertib -0.04 | [11] 0.019 | [12] -0.07 | [13] 0.062 | saracatinib -0.006 | sotrastaurin -0.003

MRPL19 (UniProt P49406)
inactive: ibrutinib 0.067 | [1] 0.027 | ralimetinib 0.034 | [2] -0.057 | [3] 0.029 | [4] -0.021 | [5] 0.01 | [6] -0.013 | [7] 0.023 | [8] -0.002 | vemurafenib 0.026 | [9] 0.029 | barasertib 0.001 | [10] -0.139 | volasertib -0.056 | [11] 0 | [12] 0.026 | [13] -0.053 | saracatinib 0.016 | sotrastaurin -0.016

LZTR1 (UniProt Q8N653)
Sequence of UniProt Q8N653 (Q8N653 whole entry, looked up): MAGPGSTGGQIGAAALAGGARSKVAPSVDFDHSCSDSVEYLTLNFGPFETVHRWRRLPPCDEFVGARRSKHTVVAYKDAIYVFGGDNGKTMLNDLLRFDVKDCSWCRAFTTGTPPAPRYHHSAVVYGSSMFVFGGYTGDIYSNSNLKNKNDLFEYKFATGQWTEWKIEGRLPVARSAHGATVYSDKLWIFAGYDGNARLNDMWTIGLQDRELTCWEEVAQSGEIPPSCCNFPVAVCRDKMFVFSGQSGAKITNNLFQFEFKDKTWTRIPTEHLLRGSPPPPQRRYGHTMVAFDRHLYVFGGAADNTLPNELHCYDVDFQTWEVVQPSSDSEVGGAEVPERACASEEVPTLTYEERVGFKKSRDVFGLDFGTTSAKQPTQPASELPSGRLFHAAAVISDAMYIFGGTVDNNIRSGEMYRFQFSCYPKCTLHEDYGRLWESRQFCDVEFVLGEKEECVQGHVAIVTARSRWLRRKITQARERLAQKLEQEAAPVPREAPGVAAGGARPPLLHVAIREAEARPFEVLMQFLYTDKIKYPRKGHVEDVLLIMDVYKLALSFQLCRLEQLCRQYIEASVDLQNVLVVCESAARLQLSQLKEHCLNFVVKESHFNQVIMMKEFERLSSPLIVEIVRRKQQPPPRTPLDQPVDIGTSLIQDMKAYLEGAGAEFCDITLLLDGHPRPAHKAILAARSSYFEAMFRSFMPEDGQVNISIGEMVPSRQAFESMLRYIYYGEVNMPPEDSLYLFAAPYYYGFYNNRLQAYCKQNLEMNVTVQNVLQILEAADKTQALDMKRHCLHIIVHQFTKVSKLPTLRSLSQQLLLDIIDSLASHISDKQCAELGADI
inactive: ibrutinib -0.074 | [1] -0.441 | ralimetinib -0.023 | [2] 0.102 | [3] 0.009 | [4] 0.048 | [5] -0.014 | [6] -0.001 | [7] 0.113 | [8] 0.041 | vemurafenib 0.026 | [9] -0.118 | barasertib 0.081 | [10] 0.002 | volasertib -0.125 | [11] -0.012 | [12] 0 | [13] -0.047 | saracatinib -0.031 | sotrastaurin 0.065

METTL7A (UniProt Q9H8H3)
Sequence of UniProt Q9H8H3 (Q9H8H3 whole entry, looked up): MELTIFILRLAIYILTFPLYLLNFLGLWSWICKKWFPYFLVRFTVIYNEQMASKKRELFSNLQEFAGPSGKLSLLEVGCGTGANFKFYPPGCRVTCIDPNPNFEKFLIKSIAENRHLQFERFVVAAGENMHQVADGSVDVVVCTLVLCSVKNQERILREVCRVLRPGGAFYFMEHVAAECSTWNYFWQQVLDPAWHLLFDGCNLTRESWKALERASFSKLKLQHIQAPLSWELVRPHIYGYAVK
inactive: ibrutinib 0.113 | [1] -0.055 | ralimetinib 0.036 | [2] -0.025 | [3] 0.017 | [4] 0.016 | [5] -0.055 | [6] 0.068 | [7] -0.033 | [8] -0.035 | vemurafenib -0.08 | [9] 0.056 | barasertib -0.123 | [10] -0.022 | volasertib 0.226 | [11] -0.018 | [12] 0.014 | [13] 0.081 | saracatinib -0.028 | sotrastaurin -0.028

LLGL1 (UniProt Q15334)
inactive: ibrutinib 0.007 | [1] 0.091 | ralimetinib 0.071 | [2] 0.015 | [3] -0.141 | [4] 0.033 | [5] -0.058 | [6] 0.019 | [7] 0.174 | [8] -0.011 | vemurafenib 0.06 | [9] -0.052 | barasertib -0.014 | [10] -0.057 | volasertib 0.02 | [11] -0.038 | [12] 0.033 | [13] -0.008 | saracatinib -0.097 | sotrastaurin 0.168

MAP11 (UniProt Q8WVR3)
Sequence of UniProt Q8WVR3 (Q8WVR3 whole entry, looked up): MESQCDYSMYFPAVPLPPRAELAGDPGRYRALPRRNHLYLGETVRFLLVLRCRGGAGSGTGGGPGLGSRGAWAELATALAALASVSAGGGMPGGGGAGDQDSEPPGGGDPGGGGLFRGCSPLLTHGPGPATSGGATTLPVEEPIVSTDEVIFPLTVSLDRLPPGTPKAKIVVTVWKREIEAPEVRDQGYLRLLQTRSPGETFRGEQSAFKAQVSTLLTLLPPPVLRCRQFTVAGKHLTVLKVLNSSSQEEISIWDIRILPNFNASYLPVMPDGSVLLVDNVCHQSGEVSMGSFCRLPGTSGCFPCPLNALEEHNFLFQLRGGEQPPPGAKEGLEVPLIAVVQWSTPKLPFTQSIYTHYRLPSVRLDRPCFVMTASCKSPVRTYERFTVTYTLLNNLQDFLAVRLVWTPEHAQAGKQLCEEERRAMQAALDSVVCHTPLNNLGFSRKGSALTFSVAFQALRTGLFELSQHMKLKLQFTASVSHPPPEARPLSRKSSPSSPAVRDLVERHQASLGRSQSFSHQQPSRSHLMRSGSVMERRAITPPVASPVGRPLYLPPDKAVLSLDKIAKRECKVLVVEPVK
inactive: ibrutinib 0.064 | [1] 0.072 | ralimetinib 0.037 | [2] -0.008 | [3] -0.005 | [4] 0.105 | [5] -0.063 | [6] 0.014 | [7] -0.031 | [8] 0.078 | vemurafenib -0.032 | [9] 0.044 | barasertib 0.07 | [10] 0.129 | volasertib -0.079 | [11] 0.086 | [12] 0.049 | [13] 0.06 | saracatinib 0.033 | sotrastaurin -0.039

MECR (UniProt Q9BV79)
inactive: ibrutinib 0.025 | [1] -0.029 | ralimetinib -0.006 | [2] -0.049 | [3] 0.008 | [4] 0.008 | [5] 0.058 | [6] -0.006 | [7] 0.006 | [8] 0.011 | vemurafenib 0.055 | [9] 0.035 | barasertib 0.008 | [10] -0.05 | volasertib -0.008 | [11] 0.004 | [12] -0.043 | [13] 0.023 | saracatinib 0.095 | sotrastaurin -0.007

KIF4A (UniProt O95239)
Sequence of UniProt O95239 (O95239 whole entry, looked up): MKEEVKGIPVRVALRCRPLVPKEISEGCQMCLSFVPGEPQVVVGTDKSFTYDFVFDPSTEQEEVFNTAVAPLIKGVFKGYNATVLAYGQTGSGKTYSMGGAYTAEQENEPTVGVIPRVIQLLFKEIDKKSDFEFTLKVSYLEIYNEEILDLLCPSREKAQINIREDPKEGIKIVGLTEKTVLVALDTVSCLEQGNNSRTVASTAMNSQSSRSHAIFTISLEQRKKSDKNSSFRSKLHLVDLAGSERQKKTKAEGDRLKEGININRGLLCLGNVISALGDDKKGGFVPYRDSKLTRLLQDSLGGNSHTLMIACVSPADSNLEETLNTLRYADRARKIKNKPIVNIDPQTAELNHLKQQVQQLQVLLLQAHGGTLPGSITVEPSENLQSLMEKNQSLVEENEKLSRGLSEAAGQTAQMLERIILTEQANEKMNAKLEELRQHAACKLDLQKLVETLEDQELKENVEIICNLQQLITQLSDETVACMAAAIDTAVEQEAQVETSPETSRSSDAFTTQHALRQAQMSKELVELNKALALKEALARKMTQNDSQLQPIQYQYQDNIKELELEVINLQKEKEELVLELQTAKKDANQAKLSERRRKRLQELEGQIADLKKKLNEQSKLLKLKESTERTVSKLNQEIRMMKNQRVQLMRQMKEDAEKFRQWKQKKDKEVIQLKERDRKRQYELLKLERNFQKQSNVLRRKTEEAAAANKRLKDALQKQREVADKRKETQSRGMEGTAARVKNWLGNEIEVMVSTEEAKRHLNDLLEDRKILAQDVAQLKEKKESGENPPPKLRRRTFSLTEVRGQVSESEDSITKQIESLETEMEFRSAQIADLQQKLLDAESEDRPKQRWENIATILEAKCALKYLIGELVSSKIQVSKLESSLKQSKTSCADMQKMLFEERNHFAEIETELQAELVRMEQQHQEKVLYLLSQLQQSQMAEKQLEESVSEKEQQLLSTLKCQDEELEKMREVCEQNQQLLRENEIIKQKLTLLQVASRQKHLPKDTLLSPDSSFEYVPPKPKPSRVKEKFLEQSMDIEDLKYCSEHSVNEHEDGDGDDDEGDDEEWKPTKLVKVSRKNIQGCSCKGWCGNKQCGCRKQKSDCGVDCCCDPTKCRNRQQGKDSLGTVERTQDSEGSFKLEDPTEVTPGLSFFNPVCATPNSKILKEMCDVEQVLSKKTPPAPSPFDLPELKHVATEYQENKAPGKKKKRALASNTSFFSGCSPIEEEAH
inactive: ibrutinib 0.011 | [1] 0.007 | ralimetinib -0.014 | [2] 0.003 | [3] -0.002 | [4] -0.013 | [5] -0.027 | [6] 0.004 | [7] 0.056 | [8] 0.048 | vemurafenib 0.005 | [9] 0.035 | barasertib -0.02 | [10] -0.021 | volasertib -0.055 | [11] 0.003 | [12] 0.013 | [13] -0.07 | saracatinib 0.007 | sotrastaurin -0.003

MARF1 (UniProt Q9Y4F3)
Sequence of UniProt Q9Y4F3 (Q9Y4F3 whole entry, looked up): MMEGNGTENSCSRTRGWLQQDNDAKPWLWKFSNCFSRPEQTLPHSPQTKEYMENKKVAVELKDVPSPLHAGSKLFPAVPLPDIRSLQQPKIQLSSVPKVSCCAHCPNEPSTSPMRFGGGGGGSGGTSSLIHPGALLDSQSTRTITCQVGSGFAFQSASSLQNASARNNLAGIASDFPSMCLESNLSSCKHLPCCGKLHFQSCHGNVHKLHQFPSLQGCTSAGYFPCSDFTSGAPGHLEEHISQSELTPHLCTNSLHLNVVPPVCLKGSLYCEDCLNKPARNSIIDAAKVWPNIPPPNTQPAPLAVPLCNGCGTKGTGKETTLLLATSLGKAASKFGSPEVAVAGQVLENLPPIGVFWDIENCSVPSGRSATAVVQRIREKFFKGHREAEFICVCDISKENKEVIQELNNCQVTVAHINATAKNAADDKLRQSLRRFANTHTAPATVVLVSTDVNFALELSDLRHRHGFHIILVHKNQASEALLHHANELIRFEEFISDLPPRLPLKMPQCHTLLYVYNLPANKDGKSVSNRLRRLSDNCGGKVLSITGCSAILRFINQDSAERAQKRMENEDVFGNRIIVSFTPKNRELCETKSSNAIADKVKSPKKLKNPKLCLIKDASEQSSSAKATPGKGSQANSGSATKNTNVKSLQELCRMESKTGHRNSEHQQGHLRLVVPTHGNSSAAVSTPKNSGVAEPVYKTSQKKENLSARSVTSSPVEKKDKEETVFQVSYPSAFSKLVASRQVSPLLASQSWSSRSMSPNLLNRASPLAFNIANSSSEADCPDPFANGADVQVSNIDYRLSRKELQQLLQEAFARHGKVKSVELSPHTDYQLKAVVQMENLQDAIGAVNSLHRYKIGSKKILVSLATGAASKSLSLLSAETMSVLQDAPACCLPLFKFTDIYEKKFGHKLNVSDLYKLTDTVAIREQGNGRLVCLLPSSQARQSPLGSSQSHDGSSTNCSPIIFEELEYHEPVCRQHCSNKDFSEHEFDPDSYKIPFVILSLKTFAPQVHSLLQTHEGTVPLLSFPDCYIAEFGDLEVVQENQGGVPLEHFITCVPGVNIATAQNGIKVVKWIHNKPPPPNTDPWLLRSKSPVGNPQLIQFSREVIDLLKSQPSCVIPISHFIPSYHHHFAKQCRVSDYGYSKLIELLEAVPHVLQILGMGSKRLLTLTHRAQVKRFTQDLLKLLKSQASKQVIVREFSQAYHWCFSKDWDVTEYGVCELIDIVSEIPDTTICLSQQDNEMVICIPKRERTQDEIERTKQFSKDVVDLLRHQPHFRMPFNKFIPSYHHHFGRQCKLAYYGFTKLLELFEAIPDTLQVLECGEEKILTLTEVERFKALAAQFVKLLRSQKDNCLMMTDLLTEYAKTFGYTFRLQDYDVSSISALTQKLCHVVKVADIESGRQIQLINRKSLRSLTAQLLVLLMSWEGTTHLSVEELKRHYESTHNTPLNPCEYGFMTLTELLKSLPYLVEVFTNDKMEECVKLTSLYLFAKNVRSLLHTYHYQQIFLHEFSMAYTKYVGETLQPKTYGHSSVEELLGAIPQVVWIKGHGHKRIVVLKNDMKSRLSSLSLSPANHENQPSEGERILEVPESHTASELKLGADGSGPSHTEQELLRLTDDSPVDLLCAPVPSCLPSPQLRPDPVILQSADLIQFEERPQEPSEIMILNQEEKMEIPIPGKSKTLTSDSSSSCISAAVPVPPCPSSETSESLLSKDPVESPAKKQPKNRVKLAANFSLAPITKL
inactive: ibrutinib 0.027 | ralimetinib 0.034 | [2] -0.042 | [3] -0.045 | [4] -0.021 | [5] 0.037 | [6] 0.004 | [7] 0.01 | vemurafenib -0.093 | barasertib 0.051 | [10] -0.059 | [11] 0.007 | [12] -0.027 | [13] -0.059 | saracatinib 0.027 | sotrastaurin 0

LSM11 (UniProt P83369)
Sequence of UniProt P83369 (P83369 whole entry, looked up): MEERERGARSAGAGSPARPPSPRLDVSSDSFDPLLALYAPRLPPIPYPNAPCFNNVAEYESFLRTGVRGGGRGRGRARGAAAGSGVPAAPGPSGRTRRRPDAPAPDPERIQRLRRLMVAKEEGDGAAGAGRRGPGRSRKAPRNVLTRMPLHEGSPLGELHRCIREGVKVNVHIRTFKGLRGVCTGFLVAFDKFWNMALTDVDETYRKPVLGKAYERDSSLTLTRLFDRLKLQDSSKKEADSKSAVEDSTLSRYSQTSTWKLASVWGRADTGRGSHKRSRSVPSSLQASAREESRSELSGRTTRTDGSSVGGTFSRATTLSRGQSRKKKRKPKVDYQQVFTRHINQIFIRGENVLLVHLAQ
inactive: [3] 0.004 | [5] -0.198 | [6] -0.161 | vemurafenib 0.077 | [10] 0.06 | [12] 0.115 | [13] 0.212 | saracatinib 0.076 | sotrastaurin -0.085
